Assay results from ChEMBL document CHEMBL1961873, “Compounds: GSK PKIS; Assays: Nanosyn kinase panel” (2012).

Experiments:
[1] = molecular target: Protein kinase C gamma type (Homo sapiens) (UniProt P05129); settings: at 1 µM;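 also: each value is an averaged percent inhibition of the enzyme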
[2] = molecular target: T1, Protein kinase C iota type (Homo sapiens) (UniProt P41743); settings: at 0.1 µM
T1 sequence (whole entry): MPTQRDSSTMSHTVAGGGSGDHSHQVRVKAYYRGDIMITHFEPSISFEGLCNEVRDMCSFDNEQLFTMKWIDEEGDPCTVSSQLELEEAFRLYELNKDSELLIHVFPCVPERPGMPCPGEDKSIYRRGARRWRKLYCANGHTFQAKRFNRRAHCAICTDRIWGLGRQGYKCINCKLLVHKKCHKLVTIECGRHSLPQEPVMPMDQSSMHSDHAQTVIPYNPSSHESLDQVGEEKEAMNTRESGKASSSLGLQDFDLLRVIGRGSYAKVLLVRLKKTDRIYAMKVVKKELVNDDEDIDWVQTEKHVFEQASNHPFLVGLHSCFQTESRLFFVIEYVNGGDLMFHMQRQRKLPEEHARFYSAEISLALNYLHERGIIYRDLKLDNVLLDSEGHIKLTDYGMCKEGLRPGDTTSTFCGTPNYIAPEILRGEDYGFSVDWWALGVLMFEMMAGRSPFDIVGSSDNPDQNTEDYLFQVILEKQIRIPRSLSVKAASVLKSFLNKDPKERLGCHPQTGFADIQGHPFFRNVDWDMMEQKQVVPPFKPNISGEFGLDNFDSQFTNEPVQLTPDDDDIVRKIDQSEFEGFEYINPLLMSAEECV

[3] = molecular target: T1, Protein kinase C iota type (Homo sapiens); settings: at 1 µM
[4] = molecular target: Protein kinase C theta type (Homo sapiens) (UniProt Q04759); settings: at 0.1 µM
Protein kinase C theta type (Homo sapiens), sequence (Q04759 whole entry, looked up): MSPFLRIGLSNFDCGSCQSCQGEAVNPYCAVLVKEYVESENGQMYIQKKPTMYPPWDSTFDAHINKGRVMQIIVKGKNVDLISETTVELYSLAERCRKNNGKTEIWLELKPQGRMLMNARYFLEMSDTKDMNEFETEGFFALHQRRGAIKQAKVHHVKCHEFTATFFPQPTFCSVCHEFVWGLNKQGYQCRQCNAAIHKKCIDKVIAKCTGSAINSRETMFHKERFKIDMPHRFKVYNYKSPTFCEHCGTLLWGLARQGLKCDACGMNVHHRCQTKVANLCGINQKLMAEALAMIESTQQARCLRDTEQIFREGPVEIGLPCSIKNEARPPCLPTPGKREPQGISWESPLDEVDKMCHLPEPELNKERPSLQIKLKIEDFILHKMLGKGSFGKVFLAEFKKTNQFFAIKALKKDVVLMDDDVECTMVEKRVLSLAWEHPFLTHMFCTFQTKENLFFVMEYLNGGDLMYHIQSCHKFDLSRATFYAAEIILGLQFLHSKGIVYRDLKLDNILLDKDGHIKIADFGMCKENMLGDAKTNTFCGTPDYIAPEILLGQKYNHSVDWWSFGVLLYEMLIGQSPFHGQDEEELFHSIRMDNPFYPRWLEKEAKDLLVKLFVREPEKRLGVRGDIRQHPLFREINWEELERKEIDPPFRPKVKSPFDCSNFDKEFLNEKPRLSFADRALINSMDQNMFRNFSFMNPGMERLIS

[5] = molecular target: Protein kinase C theta type (Homo sapiens) (UniProt Q04759); settings: at 1 µM
[6] = molecular target: Protein kinase C beta type (Homo sapiens) (UniProt P05771); settings: at 0.1 µM
Protein kinase C beta type (Homo sapiens), sequence (P05771 2-671 limits assumed): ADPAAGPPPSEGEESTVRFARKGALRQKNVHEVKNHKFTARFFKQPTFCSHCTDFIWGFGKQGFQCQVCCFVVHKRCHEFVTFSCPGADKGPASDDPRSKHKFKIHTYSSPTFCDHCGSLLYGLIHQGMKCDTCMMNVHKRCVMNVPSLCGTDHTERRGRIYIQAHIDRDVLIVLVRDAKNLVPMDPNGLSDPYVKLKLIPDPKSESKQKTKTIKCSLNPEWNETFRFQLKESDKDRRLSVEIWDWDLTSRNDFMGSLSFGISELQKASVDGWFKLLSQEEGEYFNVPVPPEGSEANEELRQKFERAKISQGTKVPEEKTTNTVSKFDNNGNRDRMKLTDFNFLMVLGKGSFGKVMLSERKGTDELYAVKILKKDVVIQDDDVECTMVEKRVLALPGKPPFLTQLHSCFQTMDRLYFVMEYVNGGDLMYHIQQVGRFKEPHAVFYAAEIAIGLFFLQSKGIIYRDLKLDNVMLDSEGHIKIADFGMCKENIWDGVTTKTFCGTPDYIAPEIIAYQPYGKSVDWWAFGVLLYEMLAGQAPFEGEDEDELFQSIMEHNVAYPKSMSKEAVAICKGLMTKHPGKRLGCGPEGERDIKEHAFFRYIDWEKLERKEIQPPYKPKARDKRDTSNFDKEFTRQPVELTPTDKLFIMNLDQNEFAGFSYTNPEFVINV

[7] = molecular target: Protein kinase C beta type (Homo sapiens) (UniProt P05771); settings: at 1 µM
[8] = molecular target: T2, Serine/threonine-protein kinase D1 (Homo sapiens) (UniProt Q15139); settings: at 0.1 µM
T2 sequence (whole entry): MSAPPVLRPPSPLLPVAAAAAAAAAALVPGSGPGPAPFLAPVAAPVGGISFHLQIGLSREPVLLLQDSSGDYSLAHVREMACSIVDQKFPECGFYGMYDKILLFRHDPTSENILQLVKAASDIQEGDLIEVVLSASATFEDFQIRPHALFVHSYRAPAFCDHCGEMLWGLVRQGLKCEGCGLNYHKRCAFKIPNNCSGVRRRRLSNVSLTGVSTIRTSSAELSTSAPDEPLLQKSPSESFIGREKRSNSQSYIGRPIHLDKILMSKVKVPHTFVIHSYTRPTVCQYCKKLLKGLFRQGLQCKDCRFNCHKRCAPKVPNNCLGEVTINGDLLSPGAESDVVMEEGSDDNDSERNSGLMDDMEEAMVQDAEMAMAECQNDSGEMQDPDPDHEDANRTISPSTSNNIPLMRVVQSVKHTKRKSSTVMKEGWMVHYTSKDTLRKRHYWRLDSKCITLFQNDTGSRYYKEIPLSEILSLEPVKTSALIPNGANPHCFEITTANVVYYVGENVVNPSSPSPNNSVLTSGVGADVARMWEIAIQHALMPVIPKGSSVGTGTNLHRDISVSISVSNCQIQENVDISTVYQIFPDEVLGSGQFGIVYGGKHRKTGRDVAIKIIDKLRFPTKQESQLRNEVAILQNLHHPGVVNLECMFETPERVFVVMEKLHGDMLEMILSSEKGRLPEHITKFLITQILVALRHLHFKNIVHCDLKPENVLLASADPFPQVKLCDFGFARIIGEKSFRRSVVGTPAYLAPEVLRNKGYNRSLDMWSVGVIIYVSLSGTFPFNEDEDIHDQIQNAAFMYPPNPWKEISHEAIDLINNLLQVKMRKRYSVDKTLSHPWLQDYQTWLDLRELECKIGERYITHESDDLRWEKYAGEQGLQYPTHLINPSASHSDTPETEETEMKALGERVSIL

[9] = molecular target: T2, Serine/threonine-protein kinase D1 (Homo sapiens); settings: at 1 µM
[10] = molecular target: T3, Serine/threonine-protein kinase D2 (Homo sapiens) (UniProt Q9BZL6); settings: at 0.1 µM
T3 sequence (whole entry): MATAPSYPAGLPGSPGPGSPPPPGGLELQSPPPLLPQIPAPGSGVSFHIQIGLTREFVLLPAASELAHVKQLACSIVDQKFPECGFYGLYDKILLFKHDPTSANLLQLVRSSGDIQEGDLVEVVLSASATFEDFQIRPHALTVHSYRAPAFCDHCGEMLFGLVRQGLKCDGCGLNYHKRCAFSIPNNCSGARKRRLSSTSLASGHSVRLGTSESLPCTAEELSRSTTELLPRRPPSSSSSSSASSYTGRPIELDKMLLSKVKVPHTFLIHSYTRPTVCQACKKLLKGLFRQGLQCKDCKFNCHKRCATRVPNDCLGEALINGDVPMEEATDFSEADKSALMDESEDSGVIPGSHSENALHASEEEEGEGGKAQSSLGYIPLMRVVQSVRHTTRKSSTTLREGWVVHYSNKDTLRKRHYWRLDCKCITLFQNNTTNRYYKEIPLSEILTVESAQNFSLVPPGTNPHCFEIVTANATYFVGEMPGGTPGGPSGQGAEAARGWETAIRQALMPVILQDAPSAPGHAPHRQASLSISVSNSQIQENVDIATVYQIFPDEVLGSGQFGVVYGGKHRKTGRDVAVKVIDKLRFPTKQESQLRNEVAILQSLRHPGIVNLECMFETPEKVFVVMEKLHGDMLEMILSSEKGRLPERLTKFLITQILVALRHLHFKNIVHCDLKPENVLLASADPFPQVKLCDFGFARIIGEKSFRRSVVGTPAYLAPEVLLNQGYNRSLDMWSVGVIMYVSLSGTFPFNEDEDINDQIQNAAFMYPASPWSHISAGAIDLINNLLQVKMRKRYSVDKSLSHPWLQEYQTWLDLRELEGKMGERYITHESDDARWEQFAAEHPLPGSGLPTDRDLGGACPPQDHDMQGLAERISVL

[11] = molecular target: T3, Serine/threonine-protein kinase D2 (Homo sapiens); settings: at 1 µM
[12] = molecular target: T4, Serine/threonine-protein kinase D3 (Homo sapiens) (UniProt O94806); settings: at 0.1 µM
T4 sequence (whole entry): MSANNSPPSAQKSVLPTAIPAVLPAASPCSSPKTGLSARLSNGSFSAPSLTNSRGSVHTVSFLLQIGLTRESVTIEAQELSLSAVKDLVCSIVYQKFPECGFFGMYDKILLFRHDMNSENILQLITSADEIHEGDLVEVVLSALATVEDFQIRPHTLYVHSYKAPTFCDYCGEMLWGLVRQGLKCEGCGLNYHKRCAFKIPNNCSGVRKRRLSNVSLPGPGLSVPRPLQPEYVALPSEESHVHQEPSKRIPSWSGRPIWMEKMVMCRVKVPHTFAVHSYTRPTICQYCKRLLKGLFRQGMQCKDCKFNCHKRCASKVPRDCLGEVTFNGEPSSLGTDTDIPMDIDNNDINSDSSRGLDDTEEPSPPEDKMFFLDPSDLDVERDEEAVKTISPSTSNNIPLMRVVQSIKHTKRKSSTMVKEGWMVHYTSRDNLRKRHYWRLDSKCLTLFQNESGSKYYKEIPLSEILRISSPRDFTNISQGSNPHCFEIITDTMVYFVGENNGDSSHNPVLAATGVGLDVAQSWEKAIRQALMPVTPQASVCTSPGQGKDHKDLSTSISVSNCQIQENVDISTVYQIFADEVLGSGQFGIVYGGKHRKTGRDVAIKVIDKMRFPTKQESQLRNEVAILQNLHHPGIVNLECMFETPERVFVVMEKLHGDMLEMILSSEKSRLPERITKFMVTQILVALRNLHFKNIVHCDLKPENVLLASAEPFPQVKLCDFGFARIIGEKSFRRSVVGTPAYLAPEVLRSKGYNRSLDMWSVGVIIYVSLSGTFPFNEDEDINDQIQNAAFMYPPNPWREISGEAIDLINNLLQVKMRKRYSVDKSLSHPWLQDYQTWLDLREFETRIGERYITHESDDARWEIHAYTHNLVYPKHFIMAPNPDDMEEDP

[13] = molecular target: T4, Serine/threonine-protein kinase D3 (Homo sapiens); settings: at 1 µM
[14] = molecular target: T5, cGMP-dependent protein kinase 1 (Homo sapiens) (UniProt Q13976); settings: at 0.1 µM
T5 sequence (whole entry): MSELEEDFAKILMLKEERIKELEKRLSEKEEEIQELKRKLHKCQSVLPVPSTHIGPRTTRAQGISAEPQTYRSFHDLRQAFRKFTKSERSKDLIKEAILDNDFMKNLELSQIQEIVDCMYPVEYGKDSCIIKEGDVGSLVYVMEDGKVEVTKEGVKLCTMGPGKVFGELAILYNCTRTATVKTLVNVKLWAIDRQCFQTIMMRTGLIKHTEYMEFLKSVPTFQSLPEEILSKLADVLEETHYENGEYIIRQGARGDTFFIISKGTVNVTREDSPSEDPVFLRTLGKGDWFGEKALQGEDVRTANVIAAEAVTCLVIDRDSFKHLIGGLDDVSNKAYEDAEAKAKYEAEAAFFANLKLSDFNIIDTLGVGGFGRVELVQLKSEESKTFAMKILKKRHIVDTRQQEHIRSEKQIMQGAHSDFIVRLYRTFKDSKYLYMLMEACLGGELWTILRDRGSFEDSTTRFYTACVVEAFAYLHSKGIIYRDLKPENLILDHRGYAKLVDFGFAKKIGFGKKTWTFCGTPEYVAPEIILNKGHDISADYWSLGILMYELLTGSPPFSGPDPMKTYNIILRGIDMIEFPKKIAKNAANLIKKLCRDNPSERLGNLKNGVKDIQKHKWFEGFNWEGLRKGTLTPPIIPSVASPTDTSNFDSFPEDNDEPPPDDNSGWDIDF

[15] = molecular target: T5, cGMP-dependent protein kinase 1 (Homo sapiens); settings: at 1 µM
[16] = molecular target: T6, cGMP-dependent protein kinase 2 (Homo sapiens) (UniProt Q13237); settings: at 0.1 µM
T6 sequence (whole entry): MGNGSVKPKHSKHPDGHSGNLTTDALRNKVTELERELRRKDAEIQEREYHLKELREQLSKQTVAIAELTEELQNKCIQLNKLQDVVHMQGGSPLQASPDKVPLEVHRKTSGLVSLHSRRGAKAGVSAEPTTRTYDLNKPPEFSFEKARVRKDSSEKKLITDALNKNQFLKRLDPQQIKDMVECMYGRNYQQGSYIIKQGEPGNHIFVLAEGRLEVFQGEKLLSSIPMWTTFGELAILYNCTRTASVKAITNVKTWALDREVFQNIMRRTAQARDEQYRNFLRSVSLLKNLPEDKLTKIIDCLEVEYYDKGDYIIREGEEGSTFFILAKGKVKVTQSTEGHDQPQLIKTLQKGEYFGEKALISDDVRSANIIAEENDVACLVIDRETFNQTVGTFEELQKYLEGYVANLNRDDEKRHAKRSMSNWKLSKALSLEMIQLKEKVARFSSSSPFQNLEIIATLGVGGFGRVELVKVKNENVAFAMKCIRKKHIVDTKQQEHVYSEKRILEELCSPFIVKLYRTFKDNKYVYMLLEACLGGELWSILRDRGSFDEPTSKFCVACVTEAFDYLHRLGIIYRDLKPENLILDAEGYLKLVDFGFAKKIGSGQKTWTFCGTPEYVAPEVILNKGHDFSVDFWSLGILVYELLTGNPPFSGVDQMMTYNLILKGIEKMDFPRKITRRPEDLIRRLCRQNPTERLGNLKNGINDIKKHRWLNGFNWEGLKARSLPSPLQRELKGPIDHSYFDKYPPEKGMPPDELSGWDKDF

[17] = molecular target: T6, cGMP-dependent protein kinase 2 (Homo sapiens); settings: at 1 µM
[18] = molecular target: T7, cAMP-dependent protein kinase catalytic subunit PRKX (Homo sapiens) (UniProt P51817); settings: at 0.1 µM
T7 sequence (whole entry): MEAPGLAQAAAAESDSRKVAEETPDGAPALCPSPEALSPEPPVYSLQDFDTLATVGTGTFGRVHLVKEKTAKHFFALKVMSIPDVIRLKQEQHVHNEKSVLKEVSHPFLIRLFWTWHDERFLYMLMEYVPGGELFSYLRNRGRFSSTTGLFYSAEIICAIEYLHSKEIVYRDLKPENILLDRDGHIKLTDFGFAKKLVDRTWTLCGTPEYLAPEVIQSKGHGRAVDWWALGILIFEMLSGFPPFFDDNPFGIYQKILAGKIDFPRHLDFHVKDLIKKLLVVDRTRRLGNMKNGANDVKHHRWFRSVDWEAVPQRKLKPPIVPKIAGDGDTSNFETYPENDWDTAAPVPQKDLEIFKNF

[19] = molecular target: T7, cAMP-dependent protein kinase catalytic subunit PRKX (Homo sapiens); settings: at 1 µM
[20] = molecular target: Rho-associated protein kinase 1 (Homo sapiens) (UniProt Q13464); settings: at 0.1 µM;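 also: values are mean percent inhibition of ROCK1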
Rho-associated protein kinase 1 (Homo sapiens), sequence (Q13464 2-1354 limits assumed): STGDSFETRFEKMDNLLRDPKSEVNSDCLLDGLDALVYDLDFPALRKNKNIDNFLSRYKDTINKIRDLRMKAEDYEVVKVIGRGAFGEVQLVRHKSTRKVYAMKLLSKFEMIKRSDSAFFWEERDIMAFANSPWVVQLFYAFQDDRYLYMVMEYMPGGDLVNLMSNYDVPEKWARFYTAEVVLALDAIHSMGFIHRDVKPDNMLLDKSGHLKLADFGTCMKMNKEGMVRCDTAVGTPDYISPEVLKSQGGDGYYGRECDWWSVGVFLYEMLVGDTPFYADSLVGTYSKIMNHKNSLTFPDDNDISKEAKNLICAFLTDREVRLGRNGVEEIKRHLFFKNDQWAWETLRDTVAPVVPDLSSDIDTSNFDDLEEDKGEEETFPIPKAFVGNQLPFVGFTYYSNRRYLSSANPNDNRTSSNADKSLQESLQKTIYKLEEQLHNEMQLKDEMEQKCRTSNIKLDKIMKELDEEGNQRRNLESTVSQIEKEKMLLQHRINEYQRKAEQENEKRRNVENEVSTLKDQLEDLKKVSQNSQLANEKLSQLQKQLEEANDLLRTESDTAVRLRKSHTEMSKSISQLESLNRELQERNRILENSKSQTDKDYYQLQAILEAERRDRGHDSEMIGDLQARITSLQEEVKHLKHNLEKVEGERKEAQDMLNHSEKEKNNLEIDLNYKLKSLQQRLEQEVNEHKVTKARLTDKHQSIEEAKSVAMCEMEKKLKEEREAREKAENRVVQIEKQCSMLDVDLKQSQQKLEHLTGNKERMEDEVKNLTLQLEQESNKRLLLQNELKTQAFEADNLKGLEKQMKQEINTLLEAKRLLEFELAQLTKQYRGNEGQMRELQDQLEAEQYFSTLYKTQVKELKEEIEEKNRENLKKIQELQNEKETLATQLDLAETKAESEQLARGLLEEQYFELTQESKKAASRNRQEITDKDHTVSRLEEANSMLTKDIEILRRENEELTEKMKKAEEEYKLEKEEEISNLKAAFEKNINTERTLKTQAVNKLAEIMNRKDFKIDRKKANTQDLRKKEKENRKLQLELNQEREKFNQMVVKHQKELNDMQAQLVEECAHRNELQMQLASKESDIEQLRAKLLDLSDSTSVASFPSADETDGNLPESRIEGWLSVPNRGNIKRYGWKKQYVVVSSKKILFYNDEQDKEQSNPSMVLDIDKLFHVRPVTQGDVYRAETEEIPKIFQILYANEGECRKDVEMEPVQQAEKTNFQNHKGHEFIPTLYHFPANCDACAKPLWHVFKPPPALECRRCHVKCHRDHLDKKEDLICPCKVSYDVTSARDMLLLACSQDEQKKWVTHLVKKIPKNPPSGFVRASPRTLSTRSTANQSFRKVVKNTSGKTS

Structure (SMILES) | inhibition [1] [%] | inhibition [2] [%] | inhibition [3] [%] | inhibition [4] [%] | inhibition [5] [%] | inhibition [6] [%] | inhibition [7] [%] | inhibition [8] [%] | inhibition [9] [%] | inhibition [10] [%] | inhibition [11] [%] | inhibition [12] [%] | inhibition [13] [%] | inhibition [14] [%] | inhibition [15] [%] | inhibition [16] [%] | inhibition [17] [%] | inhibition [18] [%] | inhibition [19] [%] | inhibition [20] [%]
COc1ccc(-c2nn3ncccc3c2-c2ccnc(Nc3ccc(Cl)c(C(F)(F)F)c3)n2)cc1 | -0.57 | 0.28 | -1.6 | 1.56 | 2.55 | 0.91 | 0.81 | 2.22 | 3.95 | 2.47 | 4.34 | 2.86 | 3.78 | 0.21 | 0.97 | 0.9 | 2.46 | 0.84 | 3.14 | 1.25
CCCN1CCC=C(c2ccc(Nc3nc(Nc4ccccc4C(N)=O)c4cc[nH]c4n3)c(C)c2)C1 | 9.77 | 0.1 | 1.27 | 2.34 | 3.28 | 1.44 | 3.5 | 33.8 | 71.3 | 25.1 | 68.5 | 18.8 | 61.7 | 4.43 | 18.8 | 5.72 | 31.8 | 2.31 | 2.1 | 2.33
NC(=O)c1cccc(Nc2nccc(Nc3cccc4[nH]ncc34)n2)c1 | 9.98 | -0.89 | -1.43 | 0.02 | 6.28 | -1.01 | 7.52 | -1.68 | 6.22 | -1.94 | 5 | -3.05 | 4.5 | -0.53 | 5.24 | 0.86 | 7.93 | 7.81 | 9.23 | 0.94
